These results are taken from the supplement of paper PMC12669032.

This experiment deals with Bacteroides caccae. Kind of experiment: growth AUC relative to DMSO control (median of replicates) (fraction); higher = more growth (less inhibition), active = hit call of the paper. To be noted: 20 µM; 24 h. The procedure, abridged:
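Area under the growth curve was normalised to the plate median of solvent-only wells, or to row and column medians on the industrial chemical plate. Growth curves came from anaerobic gut bacterial monocultures in mGAM at 37 °C, seeded at OD600 0.05 with 20 µM compound (1% DMSO), and read at OD600 hourly for 24 h with the minimum OD set to 0. The value is the median of three biological replicates grown on separate days.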
`Nc1cccc(O)c1`: the “growth AUC” value is 1.03 (inactive). Take `CCc1cccc(C)c1NC(C)C(=O)O` (racemic): the “growth AUC” value was 1.01 (inactive).

On to `CCc1ccc(C(c2ccc(CC)cc2)C(Cl)Cl)cc1`, for which the “growth AUC” value was 0.912 (inactive). As to `CC(C)N(C(=O)CS(=O)CC(=O)O)c1ccc(F)cc1` (configuration not stated), the “growth AUC” value was 0.965 (inactive). Regarding `O=[N+]([O-])c1ccc(Oc2c(Cl)cc(Cl)cc2Cl)cc1`, the “growth AUC” value was 1.02 (inactive). Regarding `CCOC(=O)c1nc(C(Cl)(Cl)Cl)n(-c2ccc(Cl)cc2Cl)n1`, the “growth AUC” value was 1 (inactive).

For `Cc1ccc2c(c1)[C@H](Nc1nc(N)nc(C(C)F)n1)[C@@H](C)C2` (some centres not stated), the “growth AUC” value was 1 (inactive). Turning to `CCCCCCCC(=O)Oc1c(Br)cc(C#N)cc1Br`, the “growth AUC” value is 0.934 (inactive). As for `CCNc1nc(N)[nH]c(=O)n1`, the “growth AUC” value was 1.01 (inactive). Take `CN(C)C(=O)Nc1cc(C(C)(C)C)on1`: the “growth AUC” value is 1.01 (inactive). Consider `O=C(NC(=O)c1c(F)cccc1F)Nc1cc(C(F)(F)F)cc(C(F)(F)F)c1Cl`, for which the “growth AUC” value was 0.852 (inactive). Turning to `COC(=O)CSc1cc(N=c2sc(=O)n3n2CCCC3)c(F)cc1Cl`, the “growth AUC” value was 1 (inactive). Consider `CCN(Cc1c(F)cccc1Cl)c1c([N+](=O)[O-])cc(C(F)(F)F)cc1[N+](=O)[O-]`, for which the “growth AUC” value is 0.822 (inactive).

Regarding `CCNC(=O)[C@@H](C)OC(=O)Nc1ccccc1`, the “growth AUC” value is 0.991 (inactive). The result for `CON=C(Cc1cccnc1)c1ccc(Cl)cc1Cl` reads 0.889 (inactive); that for `COC(=O)Nc1ccc(Cl)c(Cl)c1`, 0.99 (inactive); that for `CC[N+](CC)(CC(=O)Nc1c(C)cccc1C)Cc1ccccc1.O=C([O-])c1ccccc1`, 0.992 (inactive).
